According to PubChem BioAssay (EPA / NIEHS):
The source made the active and inactive calls. How the source made its calls: active means hit-call score of the fitted dose curve at least 0.9, where 1 is the maximum; inactive means score below 0.9.

Legend:
Settings in all cases: mRNA level, 48 h; actives raise or lower the signal
CYP2C8 (gene 1558) = assay: LTEA_HepaRG_CYP2C8: Life Technologies and Expression Analysis (LTEA) Assay for CYP2C8 using HepaRG (AID 2283483)
How it was run: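 Differentiated HepaRG cells in serum-free induction medium exposed 48 h in duplicate to 8 half-log concentrations from 100 uM in 0.5% DMSO. CYP2C8 mRNA by qRT-PCR normalized to ACTB, GAPDH, POLR2A; bidirectional fit versus DMSO.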

CYP2C9 (gene 1559) = assay: LTEA_HepaRG_CYP2C9: Life Technologies and Expression Analysis (LTEA) Assay for CYP2C9 using HepaRG (AID 2283484)
How it was run: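 Differentiated human HepaRG cells in serum-free induction medium were exposed 48 h to chemicals in 8-point half-log series from 100 uM (0.5% DMSO), in duplicate. CYP2C9 mRNA was measured by qRT-PCR, normalized to ACTB/GAPDH/POLR2A, with bidirectional fitting versus DMSO.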

CYP2E1 (gene 1571) = assay: LTEA_HepaRG_CYP2E1: Life Technologies and Expression Analysis (LTEA) Assay for CYP2E1 using HepaRG (AID 2283485)
How it was run: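 HepaRG cells in serum-free induction medium exposed 48 h to test chemicals, 8 half-log concentrations up to 100 uM in 0.5% DMSO, duplicate. CYP2E1 mRNA by qRT-PCR, normalized to ACTB, GAPDH, POLR2A; bidirectional fit versus DMSO.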

CYP4A11 (gene 1579) = assay: LTEA_HepaRG_CYP4A11: Life Technologies and Expression Analysis (LTEA) Assay for CYP4A11 using HepaRG (AID 2283486)
How it was run: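 HepaRG, 48 h chem exposure, 8 conc (100 uM top, half-log), 0.5% DMSO vehicle; qRT-PCR readout, housekeeping-gene normalized; bidirectional curve fit vs DMSO baseline.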

[1] = read-out: Cytochrome P450 3A4 (Homo sapiens) (UniProt P08684); assay: LTEA_HepaRG_CYP3A4: Life Technologies and Expression Analysis (LTEA) Assay for CYP3A4 using HepaRG (AID 2283487)
How it was run: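 Differentiated HepaRG cells, plated 48 h, then dosed 48 h in serum-free induction medium with 0.5% DMSO, 8 half-log concentrations up to 100 uM, duplicate. CYP3A4 mRNA by qRT-PCR, normalized to ACTB/GAPDH/POLR2A; bidirectional fit versus DMSO.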

[2] = read-out: DNA damage-inducible transcript 3 (DDIT3), DDIT3 (gene 1649); assay: LTEA_HepaRG_DDIT3: Life Technologies and Expression Analysis (LTEA) Assay for DNA damage-inducible transcript 3 (DDIT3) using HepaRG (AID 2283488)
How it was run: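 Differentiated human HepaRG cells in serum-free induction medium were exposed in duplicate for 48 h to 8 concentrations (top 100 uM, half-log steps, 0.5% DMSO). DDIT3 mRNA measured by TaqMan qRT-PCR, normalized to ACTB/GAPDH/POLR2A; bidirectional fit versus DMSO.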

[3] = read-out: Pro-epidermal growth factor (Homo sapiens) (UniProt P01133); assay: LTEA_HepaRG_EGF: Life Technologies and Expression Analysis (LTEA) Assay for Epidermal growth factor (EGF) using HepaRG (AID 2283489)
How it was run: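 HepaRG, 48 h dosing, 100 uM top, half-log x8, 0.5% DMSO. Readout: TaqMan qRT-PCR (Fluidigm array), housekeeping-normalized. Gain or loss of signal fit vs DMSO.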

[4] = read-out: Early growth response protein 1 (EGR1) transcription factor, EGR1 (gene 1958); assay: LTEA_HepaRG_EGR1: Life Technologies and Expression Analysis (LTEA) Assay for Early growth response protein 1 (EGR1) transcription factor using HepaRG (AID 2283490)
How it was run: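 Differentiated HepaRG cells in serum-free induction medium exposed 48 hours, duplicate, to 8 half-log concentrations up to 100 uM in 0.5% DMSO. EGR1 mRNA measured by TaqMan qRT-PCR, normalized to ACTB, GAPDH, POLR2A; bidirectional fit versus DMSO.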

[5] = read-out: Ezrin (EZR), EZR (gene 7430); assay: LTEA_HepaRG_EZR: Life Technologies and Expression Analysis (LTEA) Assay for Ezrin (EZR) using HepaRG (AID 2283491)
How it was run: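 EZR transcript levels came from Fluidigm qRT-PCR and were normalized to three housekeeping genes after 48 h chemical exposure of HepaRG cells. Dosing used an 8-point half-log series with a 100 uM top concentration in 0.5% DMSO, tested in duplicate; both directions were fitted versus vehicle.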

[6] = read-out: Cytochrome P450 3A7 (Homo sapiens) (UniProt P24462); assay: LTEA_HepaRG_CYP3A7: Life Technologies and Expression Analysis (LTEA) Assay for CYP3A7 using HepaRG (AID 2283492)
How it was run: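 Human HepaRG liver cells, 48 h post-plating, switched to serum-free induction medium and exposed in duplicate for 48 h. Dosing: 100 uM top, half-log dilutions, 8 points, 0.5% DMSO vehicle. Read-out: CYP3A7 mRNA, gain or loss fitted against DMSO baseline.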

[7] = read-out: Fatty Acid-Binding Protein 1 (FABP1), FABP1 (gene 2168); assay: LTEA_HepaRG_FABP1: Life Technologies and Expression Analysis (LTEA) Assay for Fatty Acid-Binding Protein 1 (FABP1) using HepaRG (AID 2283494)
How it was run: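 Differentiated human HepaRG cells exposed 48 h in serum-free induction medium to eight half-log concentrations up to 100 uM (0.5% DMSO), duplicate. FABP1 mRNA by qRT-PCR, normalised to ACTB, GAPDH, POLR2A; bidirectional fitting against DMSO.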

[8] = read-out: Cytochrome P450 4A22 (Homo sapiens) (UniProt Q5TCH4); assay: LTEA_HepaRG_CYP4A22: Life Technologies and Expression Analysis (LTEA) Assay for Cytochrome P450 4A22 (CYP4A22) using HepaRG (AID 2283495)
How it was run: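 Readout is CYP4A22 transcript induction or loss, quantified by qRT-PCR and normalized to ACTB, GAPDH and POLR2A. Human HepaRG cells receive test chemicals for 48 h at eight half-log concentrations from 100 uM in 0.5% DMSO.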

[9] = read-out: Cytochrome P450 7A1 (Homo sapiens) (UniProt P22680); assay: LTEA_HepaRG_CYP7A1: Life Technologies and Expression Analysis (LTEA) Assay for Cytochrome P450 7A1 (CYP7A1) using HepaRG (AID 2283496)
How it was run: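 Gene expression endpoint in human HepaRG liver cells treated for 48 h with test chemicals (up to 100 uM, 0.5% DMSO). Values come from bidirectional concentration-response fitting versus DMSO.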

[10] = read-out: Glutathione S-Transferase (GSTA2), GSTA2 (gene 2939); assay: LTEA_HepaRG_GSTA2: Life Technologies and Expression Analysis (LTEA) Assay for Glutathione S-Transferase (GSTA2) using HepaRG (AID 2283497)
How it was run: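 Differentiated human HepaRG cells were exposed in duplicate for 48 h in serum-free induction medium, 8 points from 100 uM top in half-log steps, 0.5% DMSO. GSTA2 mRNA was measured by TaqMan qRT-PCR, normalized to ACTB, GAPDH and POLR2A; bidirectional fit versus DMSO.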

[11] = read-out: growth arrest and DNA damage 45 (GADD45G), GADD45G (gene 10912); assay: LTEA_HepaRG_GADD45G: Life Technologies and Expression Analysis (LTEA) Assay for growth arrest and DNA damage 45 (GADD45G) using HepaRG (AID 2283499)
How it was run: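 Gain or loss of GADD45G mRNA, quantified by TaqMan qRT-PCR against three housekeeping genes, is fitted in both directions relative to 0.5% DMSO. Human HepaRG cultures receive test chemical for 48 h at up to 100 uM.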

[12] = read-out: Glutamate-cysteine ligase regulatory (GCLM), GCLM (gene 2730); assay: LTEA_HepaRG_GCLM: Life Technologies and Expression Analysis (LTEA) Assay for Glutamate-cysteine ligase regulatory (GCLM) using HepaRG (AID 2283500)
How it was run: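 Differentiated human HepaRG cells exposed 48 h in serum-free induction medium to 8-point half-log concentrations (top 100 uM, 0.5% DMSO), in duplicate. GCLM mRNA quantified by qRT-PCR, normalized to ACTB, GAPDH, POLR2A; bidirectional fitting versus DMSO.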

[13] = read-out: Glutathione S-transferase M3 (GSTM3), GSTM3 (gene 2947); assay: LTEA_HepaRG_GSTM3: Life Technologies and Expression Analysis (LTEA) Assay for Glutathione S-transferase M3 (GSTM3) using HepaRG (AID 2283501)
How it was run: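 HepaRG, plated 48 h, then serum-free induction medium; test chemical 48 h, duplicate; 100 uM top, half-log x8, 0.5% DMSO. Read-out: GSTM3 mRNA (TaqMan qRT-PCR, Fluidigm array). Bidirectional fit vs DMSO.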

[14] = read-out: Heat shock 70 kDa protein 1 (HSPA1A), gene 3303; assay: LTEA_HepaRG_HSPA1A: Life Technologies and Expression Analysis (LTEA) Assay for Heat shock 70 kDa protein 1 (HSPA1A) using HepaRG (AID 2283502)
How it was run: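 Differentiated human HepaRG cells in serum-free induction medium were exposed in duplicate for 48 h to eight concentrations (top 100 uM, half-log steps, 0.5% DMSO). HSPA1A mRNA was quantified by qRT-PCR, normalized to ACTB, GAPDH and POLR2A, and fitted bidirectionally against DMSO.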

CYP3A5 (gene 1577) = assay: LTEA_HepaRG_CYP3A5: Life Technologies and Expression Analysis (LTEA) Assay for CYP3A5 using HepaRG (AID 2283493)
How it was run: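 Differentiated HepaRG cells in serum-free induction medium were dosed 48 h with test chemicals (8-point half-log series, top 100 uM, 0.5% DMSO, duplicate). CYP3A5 mRNA measured by qRT-PCR, normalized to ACTB, GAPDH, POLR2A; bidirectional fit versus DMSO.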

[15] = read-out: Glutamate-cysteine ligase catalytic (GCLC), GCLC (gene 2729); assay: LTEA_HepaRG_GCLC: Life Technologies and Expression Analysis (LTEA) Assay for Glutamate-cysteine ligase catalytic (GCLC) using HepaRG (AID 2283498)
How it was run: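 Differentiated HepaRG cells exposed 48 h in serum-free induction medium, eight-point half-log series topping at 100 uM in 0.5% DMSO, duplicates. GCLC mRNA by qRT-PCR normalized to ACTB, GAPDH and POLR2A, fitted bidirectionally versus DMSO.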

Cytochrome P450 3A4 (Homo sapiens), sequence (P08684 whole entry, looked up): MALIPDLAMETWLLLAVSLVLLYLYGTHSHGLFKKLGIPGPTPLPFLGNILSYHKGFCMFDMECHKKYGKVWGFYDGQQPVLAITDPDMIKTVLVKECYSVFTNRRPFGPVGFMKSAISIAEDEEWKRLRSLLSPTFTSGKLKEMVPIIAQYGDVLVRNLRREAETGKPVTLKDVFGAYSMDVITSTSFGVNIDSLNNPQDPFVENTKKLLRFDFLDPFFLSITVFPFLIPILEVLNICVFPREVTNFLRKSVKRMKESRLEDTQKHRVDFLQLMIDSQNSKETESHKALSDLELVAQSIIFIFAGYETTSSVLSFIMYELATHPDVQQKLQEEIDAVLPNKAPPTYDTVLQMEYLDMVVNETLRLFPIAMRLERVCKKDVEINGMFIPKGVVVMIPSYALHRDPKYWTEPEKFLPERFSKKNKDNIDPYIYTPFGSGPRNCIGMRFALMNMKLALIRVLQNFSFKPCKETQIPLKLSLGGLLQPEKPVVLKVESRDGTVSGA
Cytochrome P450 3A7 (Homo sapiens), sequence (P24462 whole entry, looked up): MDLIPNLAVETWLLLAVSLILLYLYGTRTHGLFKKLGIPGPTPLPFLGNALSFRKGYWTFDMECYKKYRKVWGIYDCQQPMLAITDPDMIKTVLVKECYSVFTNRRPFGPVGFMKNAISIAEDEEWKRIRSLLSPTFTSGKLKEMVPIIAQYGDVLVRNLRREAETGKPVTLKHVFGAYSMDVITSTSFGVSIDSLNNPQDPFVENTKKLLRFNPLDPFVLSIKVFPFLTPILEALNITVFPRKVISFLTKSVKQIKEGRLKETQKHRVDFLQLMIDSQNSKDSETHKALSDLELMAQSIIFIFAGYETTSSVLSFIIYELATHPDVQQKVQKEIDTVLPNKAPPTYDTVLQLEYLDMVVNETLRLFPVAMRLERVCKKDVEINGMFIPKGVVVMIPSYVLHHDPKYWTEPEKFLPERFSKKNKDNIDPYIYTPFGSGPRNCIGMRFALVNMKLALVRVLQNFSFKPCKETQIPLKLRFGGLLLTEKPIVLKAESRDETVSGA

CON=C(C(=O)OC)c1ccccc1CON=C(C)c1cccc(C(F)(F)F)c1 was tested. Which outcome (CYP2C8 (gene 1558)) did it give?
The outcome was “inactive”.

And the outcome (CYP2C9 (gene 1559))?
The outcome was “inactive”.

What about the AC50 (CYP2E1 (gene 1571)) of the same compound?
The AC50 was 25.4 µM (active).

And the outcome (CYP4A11 (gene 1579))?
The outcome was “inactive”.

And the AC50 [1]?
The AC50 was 13.1 µM (active).

What about the outcome [2] of the same compound?
Its outcome is “inactive”.

What about the outcome [3] of the same compound?
The outcome was “inactive”.

What about the outcome [4] of the same compound?
Its outcome is “inactive”.

And the outcome [5]?
The outcome was “inactive”.

And the AC50 [6]?
The AC50 was 19.5 µM (active).

What about the outcome [7] of the same compound?
Its outcome is “inactive”.

And the outcome [8]?
The outcome was “inactive”.

What about the outcome [9] of the same compound?
The outcome was “inactive”.

And the outcome [10]?
Its outcome is “inactive”.

And the outcome [11]?
Its outcome is “inactive”.

What about the outcome [12] of the same compound?
Its outcome is “inactive”.

What about the outcome [13] of the same compound?
Its outcome is “inactive”.

What about the outcome [14] of the same compound?
The outcome was “inactive”.

What does the source list for C[Si](Cn1cncn1)(c1ccc(F)cc1)c1ccc(F)cc1?
AC50 (CYP2C8 (gene 1558)): 71.8 µM (active); AC50 (CYP2C9 (gene 1559)): 35.5 µM (active); AC50 (CYP2E1 (gene 1571)): 19.4 µM (active); AC50 (CYP4A11 (gene 1579)): 25.9 µM (active); AC50 [1]: 82.4 µM (active); AC50 [2]: 31.9 µM (active); outcome [3]: inactive; outcome [4]: inactive; outcome [5]: inactive; AC50 [6]: 81.9 µM (active); outcome (CYP3A5 (gene 1577)): inactive; AC50 [7]: 76.9 µM (active); AC50 [8]: 15.8 µM (active); AC50 [9]: 39.6 µM (active); AC50 [10]: 72.5 µM (active); AC50 [11]: 33.9 µM (active); AC50 [12]: 62.8 µM (active); AC50 [13]: 74.9 µM (active); outcome [14]: inactive

What does the source list for CSc1nc(NC(C)C)nc(NC(C)C)n1?
outcome (CYP2C8 (gene 1558)): inactive; AC50 (CYP2C9 (gene 1559)): 85.9 µM (active); AC50 (CYP2E1 (gene 1571)): 39.1 µM (active); AC50 (CYP4A11 (gene 1579)): 31 µM (active); AC50 [1]: 1.46 µM (active); outcome [2]: inactive; outcome [3]: inactive; outcome [4]: inactive; outcome [5]: inactive; AC50 [6]: 1.17 µM (active); AC50 [7]: 44.1 µM (active); AC50 [8]: 24.3 µM (active); AC50 [9]: 50 µM (active); AC50 [10]: 81.6 µM (active); outcome [15]: inactive; AC50 [11]: 64.7 µM (active); outcome [12]: inactive; outcome [13]: inactive; outcome [14]: inactive
